The results in this text go back to PubChem BioAssay (Tox21).

Test [1] is described as follows: qHTS assay to identify small molecule antagonists of the progesterone receptor (PR) signaling pathway - cell viability counter screen (AID 1346798). Further: series mostly up to about 92 µM; nearly all actives have a fitted effect of over 50% in size. The method, boiled down:
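In the same plates used for the beta-lactamase readout, cell viability of compound- and R5020-treated PR-UAS-bla HEK293T cells (16 hr, 37C) was assessed by CellTiter-Glo luminescence.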
In general terms: In qHTS, concentration-response curves come from the screen itself.

The nature of test [2]: qHTS assay to identify small molecule agonists of the progesterone receptor (PR) signaling pathway - cell viability counter screen (AID 1346799; calls by dose curve; further: nearly all actives have a fitted effect of over 45% in size). The method, boiled down: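 Multiplexed viability read: CellTiter-Glo luminescence, 30 min RT, following LiveBLAzer FRET measurement on PR-UAS-bla HEK293T cells exposed to compounds 16 hr.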
The nature of test [3]: qHTS assay to identify small molecule antagonists of the TGF-beta/Smad signaling pathway - cell viability counter screen (AID 1346824). Further: nearly all actives have a fitted effect of over 50% in size. The method, boiled down: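 Cytotoxicity counter-screen run in the same wells as the beta-lactamase Smad reporter read: CellTiter-Glo luminescence after 30 min at room temperature. HEK 293T SBE-bla cells had 5 hr compound exposure at 37 C with TGF-beta1 (0.25 ng/mL stock).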

The nature of test [4]: qHTS assay to identify small molecule agonists of the TGF-beta/Smad signaling pathway - cell viability counter screen (AID 1346829). Further: top concentration of the series differs between compounds; nearly all actives have a fitted effect of over 45% in size. A digest of the protocol:
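Tox21 qHTS format: SBE-bla HEK 293T cells treated with DMSO-dissolved compounds for 5 hr; CellTiter-Glo luminescence after 30 min at room temperature.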

A short description of test [5]: qHTS assay to identify small molecule agonists of the TGF-beta/Smad signaling pathway (AID 1346859; active means well fitted activation curve with a large enough effect in the signal ratio in the repeat runs, not every such curve was filed as active; the % refers to the signal ratio; further: series mostly up to about 77 µM). A digest of the protocol: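 Screening used HEK 293T SBE-bla cells at 4,000/well. Test agents: 5 hr, 37 C. Detection: FRET substrate, 2 hr RT, then excitation 405 nm with emissions at 460 and 530 nm.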
Test [6] deals with Thyrotropin-releasing hormone receptor (Homo sapiens) (UniProt P34981). The experiment in a line: qHTS assay to identify small molecule agonists of the thyrotropin-releasing hormone receptor (TRHR) signaling pathway (AID 1346891; calls by dose curve; further: series mostly up to about 58 µM). A digest of the protocol: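 Readout was intracellular calcium fluorescence in TRHR-Hek293 cells. Cells were incubated 18 h, dye-loaded 2 h at 37 °C, and treated with compound in agonist mode.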
Thyrotropin-releasing hormone receptor (Homo sapiens), sequence (P34981 whole entry, looked up): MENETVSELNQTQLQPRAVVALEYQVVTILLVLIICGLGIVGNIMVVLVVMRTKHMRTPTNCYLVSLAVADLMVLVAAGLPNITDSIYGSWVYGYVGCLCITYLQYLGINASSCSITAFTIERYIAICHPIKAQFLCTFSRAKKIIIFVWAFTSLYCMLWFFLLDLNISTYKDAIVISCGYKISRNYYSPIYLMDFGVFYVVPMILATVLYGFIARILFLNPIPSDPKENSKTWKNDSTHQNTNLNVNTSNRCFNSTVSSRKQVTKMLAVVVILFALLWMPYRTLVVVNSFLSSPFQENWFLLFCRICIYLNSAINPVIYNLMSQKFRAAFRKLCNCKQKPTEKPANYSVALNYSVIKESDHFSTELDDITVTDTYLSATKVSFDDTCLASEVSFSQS

Test [7] in a line: Human pregnane X receptor (PXR) small molecule agonists, qHTS cell viability counter screen (AID 1346977). Further: nearly all actives have a fitted effect of over 50% in size. A digest of the protocol: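 In each well, the PXR reporter HepG2 line was checked for viability: CellTiter-Fluor reagent added 23hr post-dosing, fluorescence read after 1hr incubation at 37C.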
A short description of test [8]: Caspase-3/7 induction in HepG2 cells by small molecules, qHTS assay (AID 1346978). Further: nearly all actives have a fitted effect of over 15% in size. A digest of the protocol:
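Caspase-3/7 induction was measured by Caspase-Glo 3/7 luminescence (30 min, room temperature) after a 17 hr compound exposure of wild-type HepG2 cells seeded at 2,000 per well and pre-incubated 5 hr.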

Test [9] can be described thus: Caspase-3/7 induction in CHO-K1 cells by small molecules, qHTS cell viability counter screen (AID 1346979). Further: nearly all actives have a fitted effect of over 35% in size. The method, boiled down: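 Following a 5hr settling period, CHO-K1 cells at 1,500 per well received DMSO-dissolved compounds. Cell viability was quantified 16hr later by CellTiter-Fluor fluorescence, measured after 1hr with reagent at 37C.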
A short description of test [10]: Caspase-3/7 induction in CHO-K1 cells by small molecules, qHTS assay (AID 1346980). Further: nearly all actives have a fitted effect of over 15% in size. The method, boiled down: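 Luminescent Caspase-Glo 3/7 read (30min, room temperature) quantified apoptosis induction. Cells were wild-type CHO-K1, treated with compound for 17hr at 37 C and 5% CO2.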
Test [11] in a line: Caspase-3/7 induction in HepG2 cells by small molecules, qHTS cell viability counter screen (AID 1346981). Further: series mostly up to about 92 µM; nearly all actives have a fitted effect of over 30% in size. The method, boiled down:
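In this quantitative HTS counter screen, compounds delivered in DMSO were left on unmodified HepG2 cells for 16 hr at 37 C. Viability was then determined fluorometrically with CellTiter-Fluor, in parallel with caspase-3/7 induction in the same wells.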

Test [12] deals with Nuclear receptor subfamily 1 group I member 2 (Rattus norvegicus) (UniProt Q9R1A7). Briefly: Rat pregnane X receptor (rPXR) activation by small molecules, qHTS assay (AID 1346983). Further: nearly all actives have a fitted effect of over 20% in size. The conditions noted are these: rPXR luciferase reporter cells, One-Glo luminescence, 24 h; max activation: stronger effect = higher value. A digest of the protocol: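 Luminescent readout (One-Glo luciferase, 30 min room temperature) followed 24 hr compound treatment at 37 C of rPXR cells plated 2,000 per well and preincubated 5hr; qHTS format with compounds delivered in DMSO.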
Nuclear receptor subfamily 1 group I member 2 (Rattus norvegicus), sequence (Q9R1A7 whole entry, looked up): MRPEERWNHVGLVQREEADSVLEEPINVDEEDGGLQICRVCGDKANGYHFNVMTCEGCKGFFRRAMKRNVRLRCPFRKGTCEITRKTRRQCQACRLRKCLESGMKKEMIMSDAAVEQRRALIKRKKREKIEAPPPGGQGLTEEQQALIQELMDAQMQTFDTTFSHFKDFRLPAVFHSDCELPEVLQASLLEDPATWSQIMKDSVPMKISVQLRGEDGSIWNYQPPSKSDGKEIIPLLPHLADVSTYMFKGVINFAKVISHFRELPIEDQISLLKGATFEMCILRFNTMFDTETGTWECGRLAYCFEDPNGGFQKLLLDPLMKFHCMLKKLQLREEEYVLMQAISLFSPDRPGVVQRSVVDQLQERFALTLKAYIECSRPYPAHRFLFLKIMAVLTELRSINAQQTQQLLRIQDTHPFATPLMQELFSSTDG

Test [13] deals with Nuclear receptor subfamily 1 group I member 2 (Homo sapiens) (UniProt O75469). Briefly: Human pregnane X receptor (PXR) small molecule agonists, qHTS assay (AID 1346982). Further: nearly all actives have a fitted effect of over 35% in size. A digest of the protocol:
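Reporter HepG2 cells expressing PXR-Luc are cultured in charcoal-stripped FBS (5%), treated with compounds for 24 hr at 37 C, and assayed by ONE-Glo luminescence after 30 min at room temperature.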

Test [14] has as its target Cytochrome P450 2D6 (Homo sapiens) (UniProt P10635). Briefly: Cytochrome P450 Family 2 Subfamily D Member 6 (CYP2D6) small molecule antagonists: luciferase reporter qHTS assay (AID 1671196). Further: series mostly up to about 120 µM; nearly all actives have a fitted effect of over 50% in size. A digest of the protocol: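 Test chemicals meet CYP2D6 plus proluciferin substrate (10 min, RT); NADPH regenerating solution then drives turnover for 1 h. Detection reagent halts the reaction; luminescence measured after 20 min.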
(A reporter such as luciferase makes a cellular process visible.)

Test [15] deals with Cytochrome P450 2C19 (Homo sapiens) (UniProt P33261). Briefly: Cytochrome P450 Family 2 Subfamily C Member 19 (CYP2C19) small molecule antagonists: luciferase reporter qHTS assay (AID 1671197). Further: nearly all actives have a fitted effect of over 65% in size. Further: potency means the concentration at half of the fitted maximal effect. The method, boiled down: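 Relative luminescence units recorded 20 min after the detection reagent stopped a 1 h, 37C CYP2C19 reaction on proluciferin substrate, which was started by NADPH regeneration following 10 min room-temperature compound preincubation; ketoconazole positive control.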
Cytochrome P450 2C19 (Homo sapiens), sequence (P33261 whole entry, looked up): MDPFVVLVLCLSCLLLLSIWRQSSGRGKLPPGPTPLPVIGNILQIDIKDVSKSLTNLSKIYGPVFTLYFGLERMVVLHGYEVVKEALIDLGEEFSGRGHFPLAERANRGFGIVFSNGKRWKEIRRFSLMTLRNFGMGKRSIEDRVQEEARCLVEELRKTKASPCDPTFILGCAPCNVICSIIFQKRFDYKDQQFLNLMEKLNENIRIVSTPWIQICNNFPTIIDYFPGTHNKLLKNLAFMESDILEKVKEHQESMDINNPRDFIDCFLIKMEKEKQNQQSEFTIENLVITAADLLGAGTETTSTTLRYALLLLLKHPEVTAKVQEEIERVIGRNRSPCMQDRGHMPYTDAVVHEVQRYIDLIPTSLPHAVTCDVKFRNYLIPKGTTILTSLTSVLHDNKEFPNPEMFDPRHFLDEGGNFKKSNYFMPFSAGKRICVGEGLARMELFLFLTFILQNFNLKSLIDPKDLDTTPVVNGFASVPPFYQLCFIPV

Test [16] has as its target Cytochrome P450 2C9 (Homo sapiens) (UniProt P11712). Briefly: Cytochrome P450 Family 2 Subfamily C Member 9 (CYP2C9) small molecule antagonists: luciferase reporter qHTS assay (AID 1671198). The method, boiled down: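 Enzyme-substrate mix preincubated with compound 10 min at room temperature; reaction started with NADPH regeneration solution, 1 h 37C. Luminescent luciferin product read after 20 min detection reagent.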

For test [17], the target named is Cytochrome P450 1A2 (Homo sapiens) (UniProt P05177). Briefly: Cytochrome P450 Family 1 Subfamily A Member 2 (CYP1A2) small molecule antagonists: luciferase reporter qHTS assay (AID 1671199). Further: nearly all actives have a fitted effect of over 50% in size. Further: potency means the concentration at half of the fitted maximal effect. The method, boiled down:
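Steps: enzyme-substrate mix dispensed; test compounds and furafylline control pinned in; 10 min room temperature; NADPH regeneration solution added, 1 h; reaction stopped with luciferin detection reagent; luminescence read after 20 min.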

Test [18] addresses Nuclear receptor subfamily 1 group I member 2 (Homo sapiens) (UniProt O75469). The experiment in a line: CYP3A4 induction through human pregnane X receptor (PXR) by small molecules, qHTS assay (AID 1346984). Further: nearly all actives have a fitted effect of over 40% in size. The method, boiled down:
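Induction measured in HepG2-based DPX-2 cells co-expressing human PXR and a CYP3A4 promoter-driven luciferase. After a 24-hour compound exposure, cells received CYP3A4 luciferin substrate at 3uM final for 3 hours, and light output was then recorded.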

For test [19] the target is unchanged. Briefly: Human pregnane X receptor (PXR) activation by small molecules, qHTS assay (AID 1346985). Further: nearly all actives have a fitted effect of over 40% in size. A digest of the protocol:
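DPX-2 cells (HepG2 co-transfected with a PXR response element and a CYP3A4-promoter luciferase construct) were seeded at 2,000 per well, rested 5 hr at 37C, then exposed to DMSO-dissolved compounds for 24 hr. Activation was read as luciferase luminescence.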

Inconclusive results are not listed. A structure can be active in one record and inactive in another. Calls of active or inactive are those of the source. Unless noted, the call rests on the fitted dose curve; in most records, active means well fitted curve in the direction sought with a large enough effect in the repeat runs; inconclusive means weak or mixed curves; inactive means no such curve, though single readings can be large; an effect the other way counts as inactive or inconclusive.
On the % scale 0 is the no-effect control and ±100 the full control effect.

Cytochrome P450 1A2 (Homo sapiens), sequence (P05177 whole entry, looked up): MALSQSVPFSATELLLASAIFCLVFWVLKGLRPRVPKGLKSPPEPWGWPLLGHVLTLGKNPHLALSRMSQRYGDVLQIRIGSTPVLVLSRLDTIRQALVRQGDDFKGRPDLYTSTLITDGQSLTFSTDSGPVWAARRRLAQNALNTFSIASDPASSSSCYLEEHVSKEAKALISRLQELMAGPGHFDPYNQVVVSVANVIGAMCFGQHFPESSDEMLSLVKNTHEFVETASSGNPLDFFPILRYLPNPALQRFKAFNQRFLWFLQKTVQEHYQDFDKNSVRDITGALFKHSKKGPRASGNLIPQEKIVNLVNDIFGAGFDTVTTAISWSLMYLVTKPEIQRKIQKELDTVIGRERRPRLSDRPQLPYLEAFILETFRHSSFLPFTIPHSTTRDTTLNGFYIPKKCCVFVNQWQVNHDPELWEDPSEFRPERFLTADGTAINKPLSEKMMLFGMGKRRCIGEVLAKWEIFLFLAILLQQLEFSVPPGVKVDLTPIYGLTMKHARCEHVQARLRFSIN
Nuclear receptor subfamily 1 group I member 2 (Homo sapiens), sequence (O75469 whole entry, looked up): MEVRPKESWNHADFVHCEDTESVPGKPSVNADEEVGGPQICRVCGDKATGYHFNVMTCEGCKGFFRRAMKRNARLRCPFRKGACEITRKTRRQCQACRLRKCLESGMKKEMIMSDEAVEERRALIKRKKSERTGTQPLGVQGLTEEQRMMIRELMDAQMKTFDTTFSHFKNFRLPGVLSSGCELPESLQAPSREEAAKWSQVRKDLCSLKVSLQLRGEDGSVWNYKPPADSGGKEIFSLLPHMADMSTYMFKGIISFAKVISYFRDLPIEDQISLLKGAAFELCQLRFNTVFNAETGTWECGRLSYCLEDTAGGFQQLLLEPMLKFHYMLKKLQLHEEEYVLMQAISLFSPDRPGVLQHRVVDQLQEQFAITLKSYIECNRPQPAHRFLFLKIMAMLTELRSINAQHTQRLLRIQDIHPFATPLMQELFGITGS
Cytochrome P450 2C9 (Homo sapiens), sequence (P11712 whole entry, looked up): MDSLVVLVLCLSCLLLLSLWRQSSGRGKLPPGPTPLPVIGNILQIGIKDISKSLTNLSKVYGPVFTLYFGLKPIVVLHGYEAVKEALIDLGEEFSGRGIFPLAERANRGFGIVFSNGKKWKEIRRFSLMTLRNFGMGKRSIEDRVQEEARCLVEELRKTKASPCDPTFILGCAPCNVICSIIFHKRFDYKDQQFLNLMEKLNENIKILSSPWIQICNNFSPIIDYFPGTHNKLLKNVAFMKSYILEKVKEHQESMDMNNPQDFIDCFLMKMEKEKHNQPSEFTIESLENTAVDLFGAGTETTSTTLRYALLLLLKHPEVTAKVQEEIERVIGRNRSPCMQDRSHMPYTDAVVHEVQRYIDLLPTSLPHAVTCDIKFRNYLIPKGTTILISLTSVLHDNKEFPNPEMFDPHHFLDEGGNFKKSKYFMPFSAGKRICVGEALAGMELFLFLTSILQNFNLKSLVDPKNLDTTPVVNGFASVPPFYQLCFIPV
Cytochrome P450 2D6 (Homo sapiens), sequence (P10635 whole entry, looked up): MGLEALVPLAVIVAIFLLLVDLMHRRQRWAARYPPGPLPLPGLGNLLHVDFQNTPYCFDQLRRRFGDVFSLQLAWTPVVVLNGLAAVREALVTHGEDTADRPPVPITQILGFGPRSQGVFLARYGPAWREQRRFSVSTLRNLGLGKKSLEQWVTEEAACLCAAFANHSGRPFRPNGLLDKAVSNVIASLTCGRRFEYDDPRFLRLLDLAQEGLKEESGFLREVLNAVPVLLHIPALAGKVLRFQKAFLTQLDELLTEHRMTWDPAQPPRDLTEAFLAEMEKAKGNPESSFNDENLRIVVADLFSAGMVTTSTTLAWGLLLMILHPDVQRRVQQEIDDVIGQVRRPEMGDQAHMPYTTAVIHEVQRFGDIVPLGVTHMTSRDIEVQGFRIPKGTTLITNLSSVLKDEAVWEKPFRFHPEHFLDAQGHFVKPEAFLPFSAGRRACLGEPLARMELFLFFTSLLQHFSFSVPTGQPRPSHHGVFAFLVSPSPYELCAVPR

Take `OCCOCCN1CCN(C2=Nc3ccccc3Sc3ccccc32)CC1`: the Potency entry in test [1], in test [2], in [3], in test [4], in test [7] and in test [8] was “inactive” each time. Besides, the Potency result in [9] and in test [11] was “inactive” each time. Moreover, the molecule was classed as inactive in test [5], in [6] and in test [10]. Also, the max activation in [12] was 9.6% (inactive).

Consider `Nc1ccccc1[N+](=O)[O-]`, for which the Potency entry in test [1], in test [2], in test [3], in [4], in test [7] and in test [8] was “inactive” throughout. Also, the Potency entry in [9], in test [11], in [13], in test [14], in test [15] and in [16] was “inactive” throughout. Further, the result in test [5], in test [6] and in test [10] was inactive. The Potency in [17] was 35.9 µM (active).

As for `Cc1cccnc1`, the Potency result in test [1], in test [2], in [3], in test [4], in test [7] and in test [8] was “inactive” each time. Moreover, the Potency result in test [9], in [11], in test [13], in test [14], in test [15] and in [16] was “inactive” throughout. Also, the Potency entry in test [17] was “inactive”. In addition, the result in test [5], in test [6] and in test [10] was inactive.

For the molecule `Fc1ccc(Br)cc1`, the Potency result in test [1], in [2], in test [3], in test [4], in test [7] and in [8] was “inactive” in each case. For the same molecule, the Potency entry in [9], in [11], in [13], in test [14] and in [16] was “inactive” in each case. The outcome in [5], in test [6] and in [10] was inactive. For the same molecule, the Potency is 71.7 µM (active) and inactive in test [15]; 40.3 µM (active) and inactive in [17].

For `C#CCN(C)Cc1ccccc1`, the Potency entry in test [1], in test [2], in [3], in test [4], in test [7] and in [8] was “inactive” throughout. The Potency entry in [9], in test [11], in [13], in test [19], in [15] and in test [16] was “inactive” each time. Further, the result in test [5], in test [6], in test [10] and in test [18] was inactive. Moreover, the max activation in [12] was -0.422% (inactive).

`CC(=O)Nc1cccc(O)c1`: the Potency result in test [1], in [2], in test [3], in test [4], in test [7] and in test [8] was “inactive” in each case. Moreover, the Potency result in test [9], in [11], in test [13], in [19], in [14] and in [15] was “inactive” throughout. Further, the Potency result in test [16] and in test [17] was “inactive” throughout. Moreover, the call in test [5], in [10] and in test [18] was inactive. In [12], the max activation was -2.31% (inactive).
